Measured values taken from the OligoGym collection.

biological target: RGS9; test: pooled miR-30 sensor sort-seq; sequence = guide strand; conditions: shRNA
Further: reference of the scale not given here.

**Q.** For TTTTTGACAGCAACGACTGTTT, which sensor-assay potency score (higher = more potent) is on record?
**A.** The sensor-assay potency score (higher = more potent) was -0.217.

**Q.** With TTGTTTCTTGACTTCATTCGGA as the sequence, how does the sensor-assay potency score (higher = more potent) read?
**A.** Its sensor-assay potency score (higher = more potent) is 0.389.

**Q.** Which sensor-assay potency score (higher = more potent) does the source give for TTTCTTTTTGATATTTCGCTTG here?
**A.** Its sensor-assay potency score (higher = more potent) is -0.178.

**Q.** With TGACTTTGGACTGATCTCCATA as the sequence, how does the sensor-assay potency score (higher = more potent) read?
**A.** Its sensor-assay potency score (higher = more potent) is -0.742.

**Q.** With TATCTGTCTGCTTTGTTCCTCT as the sequence, how does the sensor-assay potency score (higher = more potent) read?
**A.** The sensor-assay potency score (higher = more potent) was -0.0404.

**Q.** With TTGAGAATGAGATTCTTGGGGT as the sequence, how does the sensor-assay potency score (higher = more potent) read?
**A.** Its sensor-assay potency score (higher = more potent) is 0.816.

**Q.** With TTCCTTTTCATATTCTTCCAAA as the sequence, how does the sensor-assay potency score (higher = more potent) read?
**A.** Its sensor-assay potency score (higher = more potent) is -0.756.

**Q.** For TTCTTTTTGATATTTCGCTTGG, which sensor-assay potency score (higher = more potent) is on record?
**A.** The sensor-assay potency score (higher = more potent) was -0.579.

**Q.** With TTTACCTTGACTTCATTCGGAT as the sequence, how does the sensor-assay potency score (higher = more potent) read?
**A.** Its sensor-assay potency score (higher = more potent) is 0.0975.

biological target: RHBDL3; test: as above; conditions: shRNA

**Q.** With TAGGCTGACAAAATCCTGGTAG as the sequence, how does the sensor-assay potency score (higher = more potent) read?
**A.** Its sensor-assay potency score (higher = more potent) is 0.858.

**Q.** Which sensor-assay potency score (higher = more potent) does the source give for AAACTGATCAAACAGGACTTTC here?
**A.** Its sensor-assay potency score (higher = more potent) is -1.76.

**Q.** For TTGCCTGTGCTAATGTAGCCTG, which sensor-assay potency score (higher = more potent) is on record?
**A.** The sensor-assay potency score (higher = more potent) was -0.542.

**Q.** Which sensor-assay potency score (higher = more potent) does the source give for TTAGGCTGACAAAATCCTGGTA here?
**A.** The sensor-assay potency score (higher = more potent) was 0.00913.

**Q.** With ATCCGCAGCAGCTTGAACTGGC as the sequence, how does the sensor-assay potency score (higher = more potent) read?
**A.** The sensor-assay potency score (higher = more potent) was -0.0826.

**Q.** With TGAACTGGCACTTCATGCCTGA as the sequence, how does the sensor-assay potency score (higher = more potent) read?
**A.** The sensor-assay potency score (higher = more potent) was 0.0699.

**Q.** Which sensor-assay potency score (higher = more potent) does the source give for TTGAACTGGCACTTCATGCCTG here?
**A.** Its sensor-assay potency score (higher = more potent) is 0.341.

**Q.** How did the sensor-assay potency score (higher = more potent) turn out when AAATCCACCACAGTGACTGGTC was run?
**A.** Its sensor-assay potency score (higher = more potent) is 0.238.

**Q.** For TAGCTGTCATAGTACCACTTGC, which sensor-assay potency score (higher = more potent) is on record?
**A.** The sensor-assay potency score (higher = more potent) was -0.706.

**Q.** TGATCAAACAGGACTTTCCAGT was tested. Which sensor-assay potency score (higher = more potent) did it give?
**A.** Its sensor-assay potency score (higher = more potent) is -0.423.

**Q.** For TGTCATAGTACCACTTGCGGTC, which sensor-assay potency score (higher = more potent) is on record?
**A.** Its sensor-assay potency score (higher = more potent) is -0.531.

**Q.** TAATGTAGCCTGTGTTCCCAGG was tested. Which sensor-assay potency score (higher = more potent) did it give?
**A.** The sensor-assay potency score (higher = more potent) was -0.768.

biological target: RHOF; test: as above; conditions: shRNA

**Q.** For ATGAGCAGCGAGGTCTTGCCGC, which sensor-assay potency score (higher = more potent) is on record?
**A.** Its sensor-assay potency score (higher = more potent) is -1.07.

**Q.** For TAGAGAGCAGCTCGGATCTGTT, which sensor-assay potency score (higher = more potent) is on record?
**A.** Its sensor-assay potency score (higher = more potent) is -0.736.

**Q.** TCCAGGTAGAGAGCAGCTCGGA was tested. Which sensor-assay potency score (higher = more potent) did it give?
**A.** The sensor-assay potency score (higher = more potent) was -1.54.

**Q.** How did the sensor-assay potency score (higher = more potent) turn out when TAGCAGATGAGCACGAGGTGGG was run?
**A.** The sensor-assay potency score (higher = more potent) was 0.0207.

**Q.** With TAGGTGATGGGCTCCAGCTGGG as the sequence, how does the sensor-assay potency score (higher = more potent) read?
**A.** The sensor-assay potency score (higher = more potent) was -0.461.

**Q.** With TTCCTCAGGTCTGTCTTGCAGC as the sequence, how does the sensor-assay potency score (higher = more potent) read?
**A.** The sensor-assay potency score (higher = more potent) was -0.598.

**Q.** Which sensor-assay potency score (higher = more potent) does the source give for TTCAGCTCCTTCCTGCCCGGAC here?
**A.** The sensor-assay potency score (higher = more potent) was -0.816.

**Q.** TTGCTGCCAACGGTCACGCTGG was tested. Which sensor-assay potency score (higher = more potent) did it give?
**A.** The sensor-assay potency score (higher = more potent) was -0.873.

**Q.** For TTGATGAGGACGTTGTCGTAGC, which sensor-assay potency score (higher = more potent) is on record?
**A.** The sensor-assay potency score (higher = more potent) was 0.173.

**Q.** Which sensor-assay potency score (higher = more potent) does the source give for TACTTCTCGAACACCGATGGGG here?
**A.** Its sensor-assay potency score (higher = more potent) is 0.0393.

**Q.** AAACTTGGCGGAACATTCCAGG was tested. Which sensor-assay potency score (higher = more potent) did it give?
**A.** The sensor-assay potency score (higher = more potent) was -0.805.

**Q.** For TAGTCTTCTTGCCCGGCCGTGT, which sensor-assay potency score (higher = more potent) is on record?
**A.** Its sensor-assay potency score (higher = more potent) is -1.09.

biological target: RHOH; test: as above; conditions: shRNA

**Q.** AACACCTGCTGTACTCCCCGAT was tested. Which sensor-assay potency score (higher = more potent) did it give?
**A.** The sensor-assay potency score (higher = more potent) was -0.621.

**Q.** For TGTTCTCGTACACTGTGGGCTT, which sensor-assay potency score (higher = more potent) is on record?
**A.** The sensor-assay potency score (higher = more potent) was -0.393.

**Q.** How did the sensor-assay potency score (higher = more potent) turn out when TTGTAGAGTGTAGTTAGTGAAA was run?
**A.** The sensor-assay potency score (higher = more potent) was -1.62.

**Q.** TTCAGGAATGAGTTATGGTTGG was tested. Which sensor-assay potency score (higher = more potent) did it give?
**A.** Its sensor-assay potency score (higher = more potent) is -0.949.

**Q.** AAACACCTGCTGTACTCCCCGA was tested. Which sensor-assay potency score (higher = more potent) did it give?
**A.** Its sensor-assay potency score (higher = more potent) is -0.993.

**Q.** How did the sensor-assay potency score (higher = more potent) turn out when TTCCATGGCATTGACGCAGGAG was run?
**A.** Its sensor-assay potency score (higher = more potent) is 0.27.

**Q.** How did the sensor-assay potency score (higher = more potent) turn out when TAAGGGCTGAGCACTCCAGGTA was run?
**A.** The sensor-assay potency score (higher = more potent) was -0.636.
